9 compounds from PubChem BioAssay (NCATS) can be followed below.

Inconclusive results are not listed. Entries that show only a call come without a potency. The source made the active and inactive calls. Calls follow the shape of the dose curve; as a rule, active = well fitted inhibition curve with a large enough effect; inconclusive = small, poorly fitted or top-dose-only effect; inactive = flat fitted curve, though single readings scatter.
Potency is read from the fitted curve at half-maximal effect.

The subject of the assay is CP260. Description: qHTS profiling for inhibitors of Plasmodium falciparum proliferation (AID 504749). Also: nearly all actives have a fitted effect of over 60% in size. The following applies: P. falciparum in erythrocytes, SYBR Green DNA, 72 h; series mostly up to 12.8 µM. In short, it runs like this:
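Three-day growth assay of blood-stage parasites in erythrocytes (0.3% parasitemia, 2.5% hematocrit) at 37 C, 5% CO2, quantified by SYBR Green DNA staining after overnight detergent lysis.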
For `CCO[C@H]1O[C@@H]([C@H](COCc2ccccc2)OCc2ccccc2)[C@@H](OCc2ccccc2)[C@H]1O`, the Potency result was “inactive”. The same measure for `COc1cc(N[C@@H](C)CCCN)c2ncccc2c1`: 1410 nM (active); for `C=Cc1c(C)c2cc3nc(cc4[nH]c(cc5nc(cc1[nH]2)C(C)=C5CCC(=O)O)c(CCC(=O)OC)c4C)[C@@]1(C)C3=CC=C(C(=O)OC)[C@H]1C(=O)OC` (tested in a mixture with another compound): 2510 nM (active). For `O=C(OC[C@@H](O)CO)c1ccccc1Nc1ccnc2cc(Cl)ccc12` the value was “inactive”; for `CO[C@]1(NC(=O)[C@H](C(=O)O)c2ccc(O)cc2)C(=O)N2C(C(=O)O)=C(CSc3nnnn3C)CO[C@H]21`, “inactive”. The same measure for `COc1ccc2c(c1)N(C[C@@H](C)CN(C)C)c1ccccc1S2`: “inactive”; for `CCC(C)(C)C(=O)O[C@@H]1C[C@H](C)C=C2C=C[C@H](C)[C@@H](CC[C@H]3C[C@@H](O)CC(=O)O3)[C@H]21`: “inactive”; for `CC=C(/C(=C/C)c1ccc(O)cc1)c1ccc(O)cc1`: “inactive”. As for `CC1(C)S[C@@H]2[C@H](NC(=O)[C@@H](N)c3ccccc3)C(=O)N2[C@H]1C(=O)O[C@H]1OC(=O)c2ccccc21`, the Potency result is “inactive”.
